# Compounds with a hit are over-represented: about 4.6% of the library has one in this group of screens.
# TRHR enhancer – allosterically enhances the human TRH receptor | TRHR cells, fluo-8 calcium fluorescence, EC20 TRH enhancement | enhancement, % at 2 µM | hit rate 0.66% among 360,000 | AID 493056; in the data active = enhancement above about 30%; also: 0% is about no effect
# Target sequence (P34981 whole entry, looked up): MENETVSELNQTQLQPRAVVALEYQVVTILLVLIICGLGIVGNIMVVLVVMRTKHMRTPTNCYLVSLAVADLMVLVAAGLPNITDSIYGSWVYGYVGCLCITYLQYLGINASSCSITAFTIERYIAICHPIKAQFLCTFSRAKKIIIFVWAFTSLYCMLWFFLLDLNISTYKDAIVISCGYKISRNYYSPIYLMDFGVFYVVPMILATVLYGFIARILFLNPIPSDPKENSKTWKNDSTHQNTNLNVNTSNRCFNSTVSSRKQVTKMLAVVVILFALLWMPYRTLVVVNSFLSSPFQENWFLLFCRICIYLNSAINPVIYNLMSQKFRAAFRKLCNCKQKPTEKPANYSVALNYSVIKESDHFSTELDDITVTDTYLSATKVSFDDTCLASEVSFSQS
#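 TRHR-expressing cells loaded with fluo-8 calcium dye were read kinetically (ex 480/em 530) during compound addition, then stimulated with an EC20 of TRH (10 nM final). Enhancement of the Gq-mediated intracellular calcium response was scored.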
# TRHR ag – activates the human TRH receptor | activation, % at 2 µM | P34981 | AID 493084 | hit rate 0.18% among 360,000 | TRHR cells, calcium flux fluo-8, FDSS agonist mode; also: 0% is about no effect
#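 TRHR-expressing cells loaded with fluo-8 calcium dye; 23 nL library compound pin-transferred, kinetic FDSS fluorescence (Ex 480/Em 530) recorded about 180 s for agonist-induced calcium release, before a 10 nM TRH EC20 addition for potentiator mode.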
# D1 ag – agonists of human D1 dopamine receptor; AID 504660; HEK293 T-REx D1 cells, calcium flux, agonist mode; activation, % at 2 µM; hit rate 1% among 360,000; P21728; also: 0% is about no effect
#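 Inducible HEK293 T-REx D1 cells, force-coupled to calcium signalling, were plated at 4000 cells/well with tetracycline and held overnight at 30 C. After no-wash calcium dye loading, compound-evoked calcium rise over 180 s flagged agonists.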
# D1 antag – antagonists of human D1 dopamine receptor. P21728. HEK293 TREx D1 cells, calcium flux, dopamine EC80; stronger effect = lower value. activity change, negative = inhibition, % at 10 µM. hit rate 3.2% among 360,000; in the data active = activity change below about -30%; also: % is scaled to controls: 0 for no effect and ±100 for the full control effect
#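 HEK293 T-REx cells expressing inducible, force-coupled D1 receptor; no-wash Ca dye, 30–90 min RT. Cmpd → 180 s read at 1 Hz → EC80 DA → 180 s read.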
# D1 PAM – enhances dopamine response at the human D1 receptor; HEK293 TREx D1 cells, calcium flux, dopamine EC20 potentiation; P21728; hit rate 0.036% among 360,000; potentiation, % at 10 µM; in the data active = potentiation above about 30%; also: 0% is about no effect
# The depositor's hits bear a star; / = no result given; ! = not confirmed by another sample. Rule as the data show it, unless noted: active = activation above about 30%; inactive = the rest.
SMILES,TRHR enhancer,TRHR ag,D1 ag,D1 antag,D1 PAM
Cc1ccc(C(=O)CSc2nc3cccnc3n2C)cc1,-3,-2,7,-37*,-8
O=C(CS(=O)(=O)Cc1ccccc1)N1CCN(c2cccc(C(F)(F)F)c2)CC1,-7,0,12,-33*,-2
Cc1cc(Cl)ccc1OC(C)C(=O)NN=C1CCCCCC1 (stereo unspecified),-5,0,1,-31*,/
CCCCn1nnc(N(C(=O)c2cccs2)C(=O)c2cccs2)n1,5,-1,11,-3,-7
CCOC(=O)c1cnc(-n2nc(C)cc2C)nc1NC1CCCC1,6,-1,48*,5,-2
COc1ccc(COCC(O)CN2CCN(S(=O)(=O)c3ccc(C(C)C)cc3)CC2)cc1 (stereo unspecified),-1,1,6,-30*,0
O=C(CCC(=O)NNC(=O)COc1ccc(Br)cc1)NCc1ccccc1,5,0,0,-34*,-1
COc1ccc(Br)cc1CNC(=O)c1cc2c(=O)n(C)c3ccccc3c2s1,-1,1,0,-4,2
Cc1ccc(-n2c(SCC(=O)Nc3ccc4c(c3)OCO4)nnc2-c2cccs2)cc1,6,-1,1,5,-3
CC(C)N(C(=O)CN1CCN(C(=O)C2COc3ccccc3O2)CC1)C(C)C (stereo unspecified),2,1,2,-1,-7
Cc1c(Cl)cccc1NC(=O)CCC(=O)NNC(=O)c1ccccc1Cl,-5,0,2,-2,-4
CCC(=NCc1ccco1)c1c(C(F)(F)F)[nH]n(-c2nc3ccccc3s2)c1=O,-3,-1,4,5,1
CN(C)CCN(C)Cc1ccccc1Sc1cccc2ccccc12,4,1,51*,-36*,-15
COc1ccc(OC)c(NC(=O)CCN2CCN(c3ccccc3OC)CC2)c1,5,0,3,-64*,0
O=C(CCCc1c[nH]c2ccccc12)N[C@@H](Cc1c[nH]c2ccccc12)C(=O)O,-5,0,0,-19,4
O=C(CC1=NCCNC(c2ccccc2)C1)c1ccccc1O (stereo unspecified),-11,-1,3,-41*,-9
COc1ccc(CN2CC(=O)N(c3ccc(C)c(C)c3)C2=S)cc1OC,2,1,6,-36*,-11
CCOc1ccccc1C(=O)NCC(=O)N(C)Cc1ccccc1C,-6,0,6,-43*,-4
COc1cc(/C=C2\SC(=S)N(N3CCOCC3)C2=O)ccc1O,0,21,30*,-18,-3
CCOC(=O)C(=CNc1ccc(Cl)cn1)C(=O)OCC,5,-1,1,-40*,0
O=C(Nc1ccc(Oc2cccnc2)cc1)C1CCCCN1Cc1ccc(CO)o1 (stereo unspecified),5,0,2,1,1
CCCCn1c(N)c(N(CCOC)C(=O)c2ccc3c(c2)OCCO3)c(=O)[nH]c1=O,-9,0,1,2,-3
c1coc(-c2nc3ccccn3c2Nc2ccc3c(c2)OCCO3)c1,-7,-1,1,-49*,2
COC(=O)[C@@H]1C[C@@]2(O)[C@@H](O)[C@@H](O)[C@@H](O)C[C@H]2N1CC1CCCCC1,7,0,13,-56*,0
Cc1cc(NC(=O)c2c(Cl)cccc2Cl)no1,30*,-1,3,14,-5
SMILES,TRHR enhancer,TRHR ag,D1 ag,D1 antag,D1 PAM
Oc1ccc(Br)cc1C1C=C(c2ccc3c(c2)OCO3)NC(c2c(F)cccc2Cl)N1 (stereo unspecified),-2,1,19,-56*,-4
C=CCc1ccccc1OCc1nc2ccc(C)cc2[nH]1,7,-1,21,-37*,-2
COc1ccccc1NC(=O)C1(C)Cc2ccccc2C(=O)O1 (stereo unspecified),7,0,2,-2,-8
CCOC(=O)c1ccc(NC(=S)NNC(C)(C)C)cc1,10,0,2,-36*,-2
CCn1ncc(C2C(C(=O)Nc3ccc(C)cn3)=C(C)NC3=C2C(=O)CCC3)c1C (stereo unspecified),0,-1,1,-10,-6
O=C(NNC(=O)c1cccs1)c1cccnc1,2,0,0,-54*,-11
CCOC(=O)CCc1c(C)c2ccc(OC(C)C(=O)OCC)c(C)c2oc1=O (stereo unspecified),12,-1,18,-41*,-12
CC(C)Cc1cc(C(=O)Nc2cccc(O)c2)no1,0,0,3,1,0
CC(C)CN(CC(C)C)S(=O)(=O)N1CCC(C(=O)NCc2ccc(F)cc2)CC1,14,-1,28,-67*,-9
COc1ccc(N(CC(=O)Nc2ccc(C)cn2)S(=O)(=O)c2c(C)noc2C)cc1,7,0,0,-80*,-4
C[C@H]1CN=C(Nc2ccccc2)N1CC1CCCCCC1,-2,1,2,3,1
N#CC1=C(N)SC(N)=C(C#N)C1c1ccc(C(F)(F)F)cc1,3,2,-1,-2,1
O=C(NC12CC3CC(CC(C3)C1)C2)c1c(Cl)cccc1Cl,-1,-1,1,-15,-3
Cc1ccc(NC(=O)C2CCN(c3cnccn3)CC2)cc1,-9,0,-1,-20,-12
Cc1cc(-c2nnc3n2N=C(c2ccccc2)CS3)n[nH]1,0,0,0,24,-8
COc1cccc(C(=O)NCC(=O)N/N=C/c2cccnc2)c1,-3,0,2,-7,-1
CCCCCNC(=O)c1ccc(NS(=O)(=O)c2ccc3[nH]c(=O)[nH]c3c2)cc1,5,-3,0,-11,-4
CCOC(=O)C1CCCN(S(=O)(=O)c2nc3nc(C)cc(C)n3n2)C1 (stereo unspecified),2,1,7,-6,-2
CCCC(=O)c1c[nH]c(C(=O)NCCCN2CCOCC2)c1,9,1,2,-7,-3
CC(=O)Nc1ccc(S(=O)(=O)N2CCC(C(=O)NCCC(=O)Nc3nccs3)CC2)cc1,3,0,2,-5,-4
Nc1ccc(Cc2ccccn2)cc1,4,2,1,1,2
Cc1nc2ccc(S(=O)(=O)NC(C(=O)N3CCn4c3nc3ccccc34)C(C)C)cc2s1 (stereo unspecified),-12,1,1,-55*,-6
CC1(C)CC(=O)C2=C(C1)OC(N)=C(C#N)C2c1cc2c(cc1[N+](=O)[O-])OCO2 (stereo unspecified),0,1,1,-33*,-2
COc1ccc(N2CC(C(=O)N/N=C/c3cc([N+](=O)[O-])ccc3O)CC2=O)cc1 (stereo unspecified),39*,0,-1,-2,1
CCN(C(=O)c1ccc2c(=O)n3c(nc2c1)CCCCC3)c1cc(C)ccc1C,3,0,0,-52*,-3
O=C(Cc1cccc(C(F)(F)F)c1)Nc1ccc(S(=O)(=O)N2CCCC2)cc1,-7,1,3,15,-3
Clc1ccc(CNc2cnccn2)cc1Cl,-2,-1,9,-2,1
C=CCc1cc(OC)ccc1OCC(O)CN1CCN(c2ccc(OC)cc2)CC1 (stereo unspecified),6,0,6,-7,-3
